The values that follow come from ChEMBL document CHEMBL1157539, “Thousands of chemical starting points for antimalarial lead identification” (Nature, 2010).

Structures are written as SMILES.

Broadly, the Inhibition is how much of the control response was suppressed. Read a low Inhibition as a response near the control.

What all share (type): functional
In assay [1] the test system is Plasmodium falciparum. Nature of the assay: GSK_TCMDC: Inhibition of Plasmodium falciparum 3D7 in whole red blood cells, using parasite LDH activity as an index of growth. Test compounds present at 2uM.
Assay [2] deals with Plasmodium falciparum. As to the kind of experiment: GSK_TCMDC: Inhibition of Plasmodium falciparum Dd2 in whole red blood cells, using parasite LDH activity as an index of growth. Test compounds present at 2uM.
A further assay concerns HepG2. Nature of the assay: GSK_TCMDC: Percent inhibition of human HepG2 cell line. Test compounds present at 10uM.

Take `COc1ccc(-c2ccc3c(-c4cccc(S(C)(=O)=O)c4)cnc(N)c3c2)cc1`: the Inhibition was 89% with Plasmodium falciparum [1], 12% in the assay on Plasmodium falciparum [2] and 41% in the assay on HepG2.
Turning to `COc1cc(Cc2cnc(N)nc2N)cc(OCCCCC2SC(=O)NC2=O)c1OC` (stereo not drawn), the Inhibition in the assay with Plasmodium falciparum [1] turned out to be 94%; with Plasmodium falciparum [2], 0%; in the assay with HepG2, 0%.
Turning to `CC(C)C1C(O)=C(c2ccc3ccccc3c2)C(=O)N1Cc1cccc(F)c1` (stereo not drawn), the Inhibition in the assay on Plasmodium falciparum [1] worked out at 97%; in the assay with Plasmodium falciparum [2], 82%; in the assay on HepG2 it was 3%.
For the compound `Cl.Cn1ccc(-c2cccc(Nc3ccnc4cc(-c5nccs5)ccc34)c2)n1`, the Inhibition is given as 100% with Plasmodium falciparum [1], 94% in the assay on Plasmodium falciparum [2] and 39% in the assay with HepG2.
Consider `Fc1ccc2[nH]c(-c3cccc(-c4ccc(CNCc5ccccc5)cc4)c3)nc2c1.O=C(O)C(F)(F)F`, for which the Inhibition in the assay with Plasmodium falciparum [1] is 100%; in the assay on Plasmodium falciparum [2], 89%; in the assay with HepG2, 27%.
For `Cc1c(-c2cccc(Br)c2)[nH]c2nc(N)nc(N)c12`, in that order: 100%, 61% and 8%.
For `CN(CCCNC(=S)NC12CC3CC(CC(C3)C1)C2)CCCNc1ccnc2cc(Cl)ccc12`, in that order: 100%, 98% and 73%.
For `N#Cc1ccccc1C(=O)N(Cc1cncn1Cc1cccc(F)c1)CC1CC1`, in that order: 100%, 92% and 0%.
Take `CCCCCCSc1nnc(COc2cccc3ccccc23)n1-c1ccc(OC)cc1`: the Inhibition in the assay on Plasmodium falciparum [1] is listed as 99%; in the assay on Plasmodium falciparum [2], 100%; in the assay on HepG2 it was 19%.
For `CCCCCCC(C)c1cc(O)c2c(c1)OC(=O)CC2(CC)c1ccccn1.Cl` (stereo not drawn), in that order: 100%, 0% and 15%.
The corresponding values for `Cc1cc(N2CCC(N(C)C)C2)nc(Nc2ccc(Cl)cc2)n1` (stereo not drawn) are 99%, 17% and 11%.
